Only some compounds are listed: those with a hit (about 6.6% of all), similar ones and a draw of the others.
HT1080 IDH1KD tx: qHTS for induction of synthetic lethality in tumor cells producing 2HG: qHTS for the HT-1080-IDH1KD cell line. HT-1080 IDH1 knockdown viability, ATP luminescence, 48 h. actives 2% (n = 360,000). Potency, µM (series often up to 46.1 µM), for the others: at the top dose activity, negative = toxicity, hits mostly cytotoxic;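 note: 0% = DMSO wells and -100% = cell-free medium wells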
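In this qHTS, HT-1080 cells depleted of IDH1 are exposed for 48 h at 37 °C to compound titrations. Toxicity is scored from CellTiter-Glo luminescence, with DMSO as full viability and medium alone as none.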
KB-3-1 cytotox: qHTS assay for MDR1-selective chemotherapeutics: Primary screen using the parental adenocarcinoma cell KB-3-1; KB-3-1 viability, CellTiter-Glo ATP luminescence, 72 h; Potency, µM (titrated, usually from 46.1 µM), most hits filed as cytotoxic; actives 1.4% (n = 400,000); note: % is set by controls: 0 for no effect and ±100 for the full control effect; nearly all actives have a fitted effect of over 60% in size
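Parental KB-3-1 adenocarcinoma cells in phenol-red-free DMEM with 10% FBS were pin-treated with compounds at several concentrations, incubated 72 h at 37 °C, and viability read by CellTiter-Glo luminescence; concentration-effect curves were fitted after normalization.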
HepG2 viability: qHTS for Inhibitors of TGF-b: Cytotox Counterscreen; actives 0.76% (n = 410,000); Potency, µM (series often up to 46.1 µM), without a hit: top-dose activity change, negative = cytotoxicity, most hits filed as cytotoxic; HepG2 CAGA-GFP viability, ATP luminescence, 18 h
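CellTiter-Glo luminescence gave cytotoxicity after 18 hours at 37 degrees C. The cells were HepG2 CAGA-GFP in 1% FBS DMEM, stimulated with 500 pg/mL TGF-beta after compound addition. %Activity was normalised to no-cell wells (complete cell-killing) and DMSO (no toxicity), and curves were fitted and classified.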
KB-V1 MDR tox: qHTS assay for MDR1-selective chemotherapeutics: Primary screen using the drug-selected MDR subline cells KB-V1 | KB-V1 MDR cells viability, CellTiter-Glo, 72 h | Potency, µM (series often up to 46.1 µM), usual class: cytotoxic | actives 3.4% (n = 400,000) | AID 1347076, 2019; note: % is set by controls: 0 for no effect and ±100 for the full control effect; nearly all actives have a fitted effect of over 60% in size
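Drug-selected KB-V1 cells, grown in DMEM lacking phenol red with 10% FBS, receive compound titrations; after three days at 37 degrees C, surviving cell ATP is quantified by CellTiter-Glo luminescence and responses normalized and curve-fitted.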
HT1080-NT tox: qHTS for induction of synthetic lethality in tumor cells producing 2HG: qHTS for the HT-1080-NT fibrosarcoma cell line; HT-1080-NT fibrosarcoma viability, CellTiter-Glo ATP luminescence, 48 h; Potency, µM (series often up to 46.1 µM), for the others: at the highest dose activity, negative = less viability, hits mostly cytotoxic; actives 1.6% (n = 360,000);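 note: NT is the 2HG producing partner of a matched IDH1 knockdown line; 0% = DMSO-treated cells and -100% = media-only wells without cells; nearly all actives have a fitted effect of over 55% in size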
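Viability by CellTiter-Glo luminescence after 48 h compound exposure at 37C of HT-1080-NT cells (750/well, RPMI, 5% FBS). % activity scaled between DMSO wells and medium-only wells, then curve-fitted and categorized by curve class.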
TGFb inhibitor: qHTS for Inhibitors of TGF-b. HepG2 CAGA-GFP TGF-b/SMAD3 reporter, GFP fluorescence, 18 h; TGF-beta stimulated, 500 pg/mL final. AID 588855, 2011. Potency, µM (top dose mostly 46.1 µM), for inactives: top-dose activity, negative = inhibition, hits mostly inhibitors. actives 1.2% (n = 410,000); note: % is set by controls: 0 for no effect and ±100 for the full control effect; nearly all actives have a fitted effect of over 65% in size
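Per well, imaged GFP fluorescence of HEPG2 CAGA-GFP cells gives the signal; cells get compound, then TGF-beta (500 pg/mL final), 18 h at 37 degrees C; %Activity versus -TGF-beta and +DMSO controls.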
* marks the source's active call; other numbers are inactive results; i = inactive; ? = inconclusive; nt = no result given; ! = a repeat was not active; [ ] = remark or other dose. Calls come from the whole dose curve; as a rule, active = well fitted curve in the direction sought with a large enough effect; inconclusive = small, poorly fitted or top-dose-only effect, or another doubt; inactive = no such curve, though single readings can be large; an effect the other way counts as inactive or inconclusive. Potency is the fitted concentration of half-maximal effect.

SMILES	HT1080 IDH1KD tx	KB-3-1 cytotox	HepG2 viability	KB-V1 MDR tox	HT1080-NT tox	TGFb inhibitor
Brc1ccc(-c2cn3c(n2)CCc2ccc4cccnc4c2-3)cc1	-16%	i	-32%	16µM*	-18%	0%
Cc1ccc(/C=N/NC(=O)CN(Cc2ccccc2)S(=O)(=O)c2ccc3c(c2)OCCO3)cc1	-13%	i	-63%	5.8µM*	-4%	-23%
CCC(C(=O)NC1CCCC1)N(Cc1ccc2c(c1)OCO2)C(=O)c1snc(C(N)=O)c1N (centres undefined)	-3%	i	0%	i	11%	-35%
CCOC(=O)c1ccccc1NC(=O)NCc1c(-n2cccc2)sc2c1CCCC2	nt	i	-5%	i	nt	-18%
CN(C)CCCN(C(=O)c1ccco1)c1nc2ccc(Cl)cc2s1	18µM*	i	-32%	i	?	?
O=C(Nc1ccccc1F)C(Cc1ccccc1)N1Cc2ccccc2C1=O (centres undefined)	nt	nt	-20%	nt	nt	2%
CCOC(=O)N1CCN(C(=O)CN(c2ccc(OCc3ccccc3)cc2)S(C)(=O)=O)CC1	-23%	i	-1%	5.2µM*	4%	18%
CCOc1ccccc1Nc1nnc(-c2cc3cc(Cl)ccc3oc2=O)s1	nt	?	10%	?	nt	0%
COc1ccc(S(=O)(=O)N2CCC(O)(c3ccc(Cl)cc3)CC2)cc1	?	i	-26%	?	-15%	?
Cc1cc2c(cc1S(=O)(=O)Nc1cccc(Cl)c1C)OCCN2C	nt	nt	-76%	nt	nt	?
O=C(CSC1CS(=O)(=O)c2cc([N+](=O)[O-])ccc21)NNC(=O)c1ccc(Cl)cc1 (centres undefined)	5%	i	-67%	?	-9%	13µM*
Cc1ccc(Nc2nc(CSc3nnc(-c4ccc(F)cc4)n3C)cs2)cc1	3%	?	-12%	6.5µM*	1%	?
COc1ccccc1C1CCN(Cc2ccc3ccccc3c2)CC1	23µM*	i	-38%	i	?	?
COC(=O)C1=C(C(=O)OC)[C@@H]2N(Cc3ccccc3)c3ccccc3[C@@]23C[C@@H](C(=O)OC)N(C(=O)c2ccc(Br)cc2)C3=N1	?	?	-10%	?	-18%	10µM*
COc1ccc(N2CCN(Cc3nc4c(c(=O)[nH]c(=O)n4C)n3Cc3ccccc3)CC2)cc1	nt	nt	-25%	nt	nt	0%
NC(=O)CC(NC(=O)Cc1cccc2ccccc12)c1ccc(NC2CCCC2)c([N+](=O)[O-])c1 (centres undefined)	17%	i	4%	i	16%	-10%
Cc1nc2c(C)cccn2c1C(=O)c1ccccc1	-3%	?	-28%	26µM*	7%	2%
O=C(NCCc1ccccc1)c1cnc2sc(N3CCCCCC3)nn2c1=O	nt	nt	-14%	nt	nt	0%
Cc1cccc(CCNC(=O)c2nn(C)c3c2CSc2ccccc2-3)c1	nt	nt	-23%	nt	nt	?
O=C(c1ccoc1)N1CCN(c2cc(-c3ccccc3)nc3cc(-c4ccc(Br)cc4)nn23)CC1	-2%	i	-4%	i	2%	-2%
COc1ccc(CN2CCN(c3ccc(F)cc3)CC2)c(OC)c1OC	-23%	?	19%	8.2µM*	0%	10%
COc1ccc(CC(=O)Nc2cccc(S(=O)(=O)N3CCCCCC3)c2)cc1OC	-21%	2.9µM*	2%	1.8µM*	-16%	?
CNC(=O)C1CCN(S(=O)(=O)c2c(C)noc2/C=C/c2ccccc2F)CC1	0%	i	-24%	i	1%	-23%
Cc1ccc(N2CC(C(=O)Nc3nccs3)CC2=O)cc1Cl (centres undefined)	3%	?	-43%	7.3µM*	-26%	-1%
Cc1sc2ncnc(NCC(C)(C)N3CCOCC3)c2c1C	-21%[9.24 µM]	?	-28%	4.1µM*	-28%	?
SMILES	HT1080 IDH1KD tx	KB-3-1 cytotox	HepG2 viability	KB-V1 MDR tox	HT1080-NT tox	TGFb inhibitor
NC1CCc2ccccc21 (centres undefined)	nt	?	-45%	i	nt	-1%
CCc1cc2c(NCC3CCCO3)ncnc2s1 (centres undefined)	2%	?	1%	16µM*	8%	-21%
O=C(Cc1cccs1)Nc1cccc(C(=O)Nc2ccco2)c1	11µM*	?	2%	?	?	-9%
CCc1ccc(C(=O)c2cnc3ccc(F)cc3c2S(=O)(=O)c2ccccc2)cc1	nt	i	-21%	i	nt	3%
COc1ccc(CNC(=O)Nc2nc(C(N)c3ccccc3)cs2)cc1 (centres undefined)	?	i	-17%	i	?	-1%
COc1cc(/C=C/C(=O)OCC(=O)NCc2ccco2)ccc1O	-19%	23µM*	14%	?	-15%	?
CN(C)c1ccc(NC(=O)c2ccc(Cn3cc([N+](=O)[O-])cn3)cc2)cc1	?	18µM*	-5%	i	-10%	-3%
CCC(C)(C)c1ccc(Oc2cccc(C(=O)O)c2)cc1	9%	i	0%	i	5%	-1%
C(=C\c1ccccc1)/CSc1nnc(-c2ccccn2)n1Cc1ccco1	4.1µM*	5.8µM*	-6%	?	5.8µM*	?
O=C(Nc1ccncc1)c1cc(-c2ccccc2)nc2ccccc12	?	i	-19%	?	-26%	6%
CCCC1=Nc2cc(C(=O)NC3CCCCC3)ccc2Sc2ccc(C)cc21	nt	0.52µM*	-10%	0.82µM*	nt	?
Cc1ccc(-n2ncc3c(SCc4ccccn4)ncnc32)c(C)c1	?	?	-18%	8.2µM*	?	3%
Cc1cc2c(cc1C)C(c1ccccc1F)CC(=O)N2 (centres undefined)	?	5.8µM*	-7%	?	?	-21%
c1ccc(CNc2nc3ccccc3c3nc(-c4ccccc4)nn23)cc1	nt	i	1%	i	nt	?
CCOc1ccc(CCN2C(=O)C(=O)N([C@@H](Cc3ccccc3)CN3CCC[C@H]3CN3C(=O)C(=O)NC[C@@H]3Cc3ccccc3)C[C@@H]2CC(C)C)cc1	1%	?	nt	i	-7%	nt
Cc1ccc(S(=O)(=O)c2cccc(S(=O)(=O)N3CCCC3)c2)cc1S(=O)(=O)N1CCCC1	-27%	21µM*	-16%	2.6µM*	?	-13%

Screening data deposited in PubChem BioAssay by National Center for Advancing Translational Sciences (NCATS).
